# Source: the supplement of paper PMC12067093, “Discovery and optimisation of a covalent ligand for TRIM25 and its application to targeted protein ubiquitination” (Chemical Science, 2025)
# Of roughly 21,000 targets only a part is listed; those with the largest changes were picked by preference.
# Compound: Cc1cc(ccc1-c1ccccc1)C(=O)N1CCCN(CC1)C(=O)CCl [compound 10]
# Test: probe-labelled cysteine peptide fold change vs DMSO (competition) (log2 fold change); higher = less target engagement (more negative = stronger competition)
# Settings: 10 µM; THP-1; incubation time: 4 h
# 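Also: competitive profiling in live THP-1 cells: cysteine peptides tagged with an iodoacetamide desthiobiotin (IA-DTB) probe, intensity after compound treatment relative to DMSO-treated cells.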
row,Target,probe-labelled cysteine peptide fold change
1,COL15A1_P39059_965_GAIFPIPVRPHCK (UniProt P39059),-0.0948
2,CPNE8_Q86YQ8_196_SNEDGSFTICHK (UniProt Q86YQ8),0.205
3,COA7_Q96BR5_187_ACDLGHIWACANASR (UniProt Q96BR5),0.0578
4,COG1_Q8WTW3_625_LCQSLGELCPHLK (UniProt Q8WTW3),-0.144
5,DDX46_Q7L014_646_ASYPCMSLHGGIDQYDR (UniProt Q7L014),-0.0173
6,DCLRE1C_Q96SD1_34_AYFLSHCHK (UniProt Q96SD1),-0.0775
7,DDHD2_O94830_470_ESEFCSSSNTR (UniProt O94830),-0.28
8,DNMT1_P26358_353+356_CIQCGQYLDDPDLK (UniProt P26358),0.138
9,COPA_P53621_1148_KILSACEK (UniProt P53621),-0.212
10,COLGALT1_Q8NBJ5_283_QAEVQMYVCNK (UniProt Q8NBJ5),0.265
11,CSDE1_O75534_657_FQLCVLGQNAQTMAYNITPLR (UniProt O75534),0.223
12,CTPS2_Q9NRF8_299_ICSIALVGK (UniProt Q9NRF8),-0.0254
13,CUL3_Q13618_462+464_LKTECGCQFTSK (UniProt Q13618),-0.0794
14,DCTD_P32321_60_IVGIGYNGMPNGCSDDVLPWR (UniProt P32321),0.155
15,CSE1L_P55060_61_VCASVTFK (UniProt P55060),-0.071
16,DDX52_Q9Y2R4_342_TGFRDQLASIFLACTSHK (UniProt Q9Y2R4),0.00973
17,CMTR1_Q8N1G2_794_DSTFDLPADSIAPFHICYYGR (UniProt Q8N1G2),0.205
18,CTNNB1_P35222_466_AGDREDITEPAICALR (UniProt P35222),0.16
19,DENND4B_O75064_652_HAALEFFDSCVEK (UniProt O75064),0.0262

row,Target,probe-labelled cysteine peptide fold change
1,CNOT4_O95628_175_AIQCVNNVVVDGR (UniProt O95628),-0.0308
2,DENND4A_Q7Z401_952_GSADCLPK (UniProt Q7Z401),-0.312
3,DHX8_Q14562_1108_AICSGFFR (UniProt Q14562),-0.267
4,DNM1L_O00429_446_IIQHCSNYSTQELLR (UniProt O00429),-0.165
5,CSRP1_P21291_167_GLESTTLADKDGEIYCK (UniProt P21291),-0.0814
6,CRABP1_P29762_130_ELANDELILTFGADDVVCTR (UniProt P29762),0.082
7,CXXC1_Q9P0U4_38_KPDINCFMIGCDNCNEWFHGDCIR (UniProt Q9P0U4),0.0402
8,DGLUCY_Q7Z3D6_265_APPGCLTPER (UniProt Q7Z3D6),-0.239
9,DMXL2_Q8TDJ6_1897_VGCPVLALEVLSK (UniProt Q8TDJ6),0.0214
10,CPSF1_Q10570_1102_IELQEWEHVTCMK (UniProt Q10570),0.0314
11,DHX9_Q08211_777_VRPGFCFHLCSR (UniProt Q08211),-0.231
12,DNAJC7_Q99615_58_AIDMCPK (UniProt Q99615),0.162
13,DDX17_Q92841_319_CTYLVLDEADRMLDMGFEPQIR (UniProt Q92841),0.023
14,CROT_Q9UKG9_166_MLFSTCK (UniProt Q9UKG9),-0.0518
15,DDX17_Q92841_166+199_GGDVCPKPVFAFHHANFPQYVMDVLMDQHFTEPTPIQCQGFPLALSGR (UniProt Q92841),-0.28
16,COPE_O14579_225_CSPTLLLLNGQAACHMAQGR (UniProt O14579),0.0563
17,CTSG_P08311_207_AAFKGDSGGPLLCNNVAHGIVSYGK (UniProt P08311),-0.329
18,DIAPH3_Q9NSV4_663_IRPHEMTENCFWIK (UniProt Q9NSV4),-0.0626

# Same assay, conditions: 50 µM; THP-1; incubation time: 4 h
row,Target,probe-labelled cysteine peptide fold change
1,COL15A1_P39059_965_GAIFPIPVRPHCK (UniProt P39059),0.0369
2,CPNE8_Q86YQ8_196_SNEDGSFTICHK (UniProt Q86YQ8),0.413
3,COA7_Q96BR5_187_ACDLGHIWACANASR (UniProt Q96BR5),0.0556
4,COG1_Q8WTW3_625_LCQSLGELCPHLK (UniProt Q8WTW3),-0.347
5,DDX46_Q7L014_646_ASYPCMSLHGGIDQYDR (UniProt Q7L014),0.231
6,DCLRE1C_Q96SD1_34_AYFLSHCHK (UniProt Q96SD1),-0.167
7,DDHD2_O94830_470_ESEFCSSSNTR (UniProt O94830),-0.538
8,DNMT1_P26358_353+356_CIQCGQYLDDPDLK (UniProt P26358),-0.0723
9,COPA_P53621_1148_KILSACEK (UniProt P53621),-1.12
10,COLGALT1_Q8NBJ5_283_QAEVQMYVCNK (UniProt Q8NBJ5),0.751
11,CSDE1_O75534_657_FQLCVLGQNAQTMAYNITPLR (UniProt O75534),0.2
12,CTPS2_Q9NRF8_299_ICSIALVGK (UniProt Q9NRF8),0.193
13,CUL3_Q13618_462+464_LKTECGCQFTSK (UniProt Q13618),-1.31
14,DCTD_P32321_60_IVGIGYNGMPNGCSDDVLPWR (UniProt P32321),-0.179
15,CSE1L_P55060_61_VCASVTFK (UniProt P55060),0.0214
16,DDX52_Q9Y2R4_342_TGFRDQLASIFLACTSHK (UniProt Q9Y2R4),0.189
17,CMTR1_Q8N1G2_794_DSTFDLPADSIAPFHICYYGR (UniProt Q8N1G2),0.653
18,CTNNB1_P35222_466_AGDREDITEPAICALR (UniProt P35222),1.07
19,DENND4B_O75064_652_HAALEFFDSCVEK (UniProt O75064),0.235

row,Target,probe-labelled cysteine peptide fold change
1,CNOT4_O95628_175_AIQCVNNVVVDGR (UniProt O95628),-0.303
2,DENND4A_Q7Z401_952_GSADCLPK (UniProt Q7Z401),0.101
3,DHX8_Q14562_1108_AICSGFFR (UniProt Q14562),0.29
4,DNM1L_O00429_446_IIQHCSNYSTQELLR (UniProt O00429),-0.0631
5,CSRP1_P21291_167_GLESTTLADKDGEIYCK (UniProt P21291),-1.06
6,CRABP1_P29762_130_ELANDELILTFGADDVVCTR (UniProt P29762),0.307
7,CXXC1_Q9P0U4_38_KPDINCFMIGCDNCNEWFHGDCIR (UniProt Q9P0U4),-1.06
8,DGLUCY_Q7Z3D6_265_APPGCLTPER (UniProt Q7Z3D6),-0.427
9,DMXL2_Q8TDJ6_1897_VGCPVLALEVLSK (UniProt Q8TDJ6),-0.0631
10,CPSF1_Q10570_1102_IELQEWEHVTCMK (UniProt Q10570),-0.201
11,DHX9_Q08211_777_VRPGFCFHLCSR (UniProt Q08211),-0.0284
12,DNAJC7_Q99615_58_AIDMCPK (UniProt Q99615),0.0415
13,DDX17_Q92841_319_CTYLVLDEADRMLDMGFEPQIR (UniProt Q92841),-0.374
14,CROT_Q9UKG9_166_MLFSTCK (UniProt Q9UKG9),-0.0687
15,DDX17_Q92841_166+199_GGDVCPKPVFAFHHANFPQYVMDVLMDQHFTEPTPIQCQGFPLALSGR (UniProt Q92841),-1.05
16,COPE_O14579_225_CSPTLLLLNGQAACHMAQGR (UniProt O14579),0.158
17,CTSG_P08311_207_AAFKGDSGGPLLCNNVAHGIVSYGK (UniProt P08311),-0.817
18,DIAPH3_Q9NSV4_663_IRPHEMTENCFWIK (UniProt Q9NSV4),-0.468
